Screening results from PubChem.
KCNH2 3.1 block – blocks the human KCNH2 3.1 channel isoform; U2OS KCNH2 3.1, thallium flux FluxOr; hits give low values; hit rate 0.95% among 340,000; activity change, % (tested at about 1.8 µM);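 active = maximum activity change below -70%; inconclusive = maximum activity change from -70% to -50%; inactive = maximum activity change above -50%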;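 also: thallium influx rate constant from kinetic fluorescence after stimulation buffer; % is scaled to controls: 0 for no effect and ±100 for the full control effect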
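Virally transduced U2OS (3.1 isoform, 4 h infection in dark at RT) → overnight 37 C → FluxOr + Red40 in HBSS/HEPES, 45 min → stimulation buffer, 2 min kinetic read → rate constant vs DMSO controls.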
GLP1R ag – agonists of human GLP-1 receptor; P43220; HEK293 GLP-1R CRE-luciferase, luminescence, 4-6 h; cells express a hypersensitive GLP-1R form; Potency, µM (titrated, usually from 45.6 µM), without a hit: top-dose activation, most hits filed as activators; hit rate 0.007% among 380,000; AID 624172; also: potency is read from the fitted curve at half-maximal effect; % of control where 0% means no effect
GLS inh – inhibitors of human glutaminase (GLS); GLS enzymatic activity, qHTS titration; Potency, µM (titrated, usually from 45.5 µM), without a hit: top-dose activity change, negative = inhibition, hits mostly inhibitors; hit rate 0.21% among 410,000; also: potency is read from the fitted curve at half-maximal effect; % is scaled to controls: 0 for no effect and ±100 for the full control effect
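Assay buffer: 45 mM KH2PO4 pH 8.2, 0.02% Tween-20. hKGA acts on L-glutamine (1 mM solution added); product glutamate is reported by an oxidase/peroxidase Amplex Red coupling, with fluorescence taken at baseline and 30 min.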
GLP1R cytotox – cytotoxicity counter-screen for GLP-1 receptor inverse agonists. HEK293 cAMP-luciferase reporter cells, luminescence, 24 h. Potency, µM (highest dose often 38.3 µM), inactives show at the top dose activity change, negative = inhibition, hits mostly inhibitors. hit rate 0.13% among 410,000;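 also: loss of luciferase light is scored as toxicity; potency is read from the fitted curve at half-maximal effect; % is scaled to controls: 0 for no effect and ±100 for the full control effect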
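Cells in DMEM/10% Nu serum/1% pen-strep, 1536-well format. Pre-incubated 12 h, dosed with 23 nL compound, incubated a further 24 h. Luciferase detection, 12 min at room temp, luminescence.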
GLP-1R inv ag – GLP-1 receptor (human) inverse agonism; HEK293 GLP-1R CRE-luciferase, luminescence, 24 h; GLP-1R form is constitutively active; Potency, µM (doses to about 38.3 µM), for the others: at the highest dose activity change, negative = inhibition, usual class: inhibitors; hit rate 1.6% among 410,000; AID 624417; also: potency is read from the fitted curve at half-maximal effect; % is scaled to controls: 0 for no effect and ±100 for the full control effect; nearly all actives have a fitted effect of over 55% in size
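Using stably transfected HEK293 (constitutively active GLP-1R, cAMP-luciferase reporter), compounds were incubated 24 hr and luciferase measured by luminescence.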
hERG WT inh – KCNH2 (human, wildtype) channel inhibition; activity change, % at 1.84 µM; U2OS, BacMam KCNH2, thallium flux FluxOr; hits give low values; hit rate 0.37% among 340,000; Q12809;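 active = maximum activity change below -70%; inconclusive = maximum activity change between -70% and -50%; inactive = maximum activity change above -50%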; also: % is scaled to controls: 0 for no effect and ±100 for the full control effect
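U2OS cells transduced with wild-type KCNH2 virus are loaded with FluxOr dye for 45 min, and thallium flux is measured in kinetic reads before and after stimulation buffer. Rate constants are normalized to DMSO controls.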
Numbers without * were called inactive; i = inactive; ? = inconclusive; . = no result shown; ! = not confirmed by another sample. Rows were chosen to be rich in hits. Some 2.8% of all compounds tested hit in one or more screens of this group. Unless noted, calls follow the shape of the dose curve; as a rule, active = well fitted curve in the direction sought with a large enough effect; inconclusive = small, poorly fitted or top-dose-only effect, or another doubt; inactive = no such curve, though single readings can be large; an effect the other way counts as inactive or inconclusive.

SMILES	KCNH2 3.1 block	GLP1R ag	GLS inh	GLP1R cytotox	GLP-1R inv ag	hERG WT inh
COc1ccc(C2/C=C\CN(C(=O)Nc3ccccc3)CC(=O)N2Cc2ccc(F)cc2)cc1 (configuration not stated)	-7	0%	16%	0%	-2%	8
Cc1ccc(C)c(OCCCCN2CCNCC2)c1C	-88*	-3%	-1%	11%	?	-1
CCOC(=O)c1ccc(NC(=O)CCc2c(C)nc3c(c(C)nn3C(C)(C)C)c2C)cc1	.	-6%	2%	-22%	7.9µM*	.
CCOc1ccc2nc(N3CCC(C(=O)N4CCN(C(=O)c5ccco5)CC4)CC3)sc2c1	-77*	11%	3%	0%	-20%	-35
COc1cc2c(cc1OC)[C@@H](Cc1cc(OC)c(OC)c(OC)c1)[N@+](C)(CCCOC(=O)CC/C=C/CCC(=O)OCCC[N@+]1(C)CCc3cc(OC)c(OC)cc3[C@H]1Cc1cc(OC)c(OC)c(OC)c1)CC2	.	0%	12%	.	.	.
O=C(CCc1nnc2ccc(NCc3ccccc3)nn12)NC1CCCC1	-75*	8%	3%	6%	32%	-9
C=CCn1c(Cc2cccs2)nnc1SCC(=O)c1cccc(Br)c1	-6	6%	28%	-9%	5.6µM*	-2
CCOc1ccc(S(=O)(=O)NCCc2csc(-c3ccc(Cl)cc3)n2)cc1	.	.	-16%	-7%	?	.
Cc1cc(NC(=O)c2ccco2)cc(-c2nc3cc(Cl)ccc3o2)c1O	.	.	16%	-4%	9%	.
Clc1ccc(-c2csc3ncnc(NCCN4CCOCC4)c23)cc1	-11	3%	18%	67%	3.2µM*	1
CSCCC(c1nc2ccccc2[nH]1)n1c(=O)c(-c2cc3ccccc3[nH]2)nc2ccccc21 (configuration not stated)	.	.	.	386%	?	.
CCN(c1ccccc1)C(CNS(=O)(=O)c1ccccc1)c1ccccc1 (configuration not stated)	.	.	24%	-6%	10µM*	.
CCc1ccc(N2CC(C(=O)N3CCN(c4ccc([N+](=O)[O-])cc4)CC3)CC2=O)cc1 (configuration not stated)	-18	-1%	8%	-3%	1%	5
CCc1ccc(C2c3c(oc4ccc(F)cc4c3=O)C(=O)N2c2nc(C)c(C(=O)OC)s2)cc1 (configuration not stated)	.	.	-2%	5%	17%	.
O=C1c2cccc(Cl)c2C(=O)c2c1cccc2N1CCCC1	-11	10%	-8%	?	6.3µM*	-2
C/C(=C\c1ccccc1)CN1CCN(c2ccccc2)CC1	-4	-4%	-6%	2%	-11%	-23
OCC1(Cc2cccc(Cl)c2)CCCN(Cc2ccc3cc(F)ccc3n2)C1 (configuration not stated)	0	19%	8%	-4%	13µM*	i
FC(F)(F)c1ccc2c(c1)[nH]c(=S)n2C1CC1	-201*	11%	13%	-1%	?	-162*
Cc1ccc(O)c(-c2cc(-c3cccc(Br)c3)n[nH]2)c1	3	19%	-3%	-37%	10µM*	28
CC(C)CNC(=O)CCCc1c[nH]c2ccccc12	-12	8%	51%	-3%	-19%	-70*
COc1cc(CCCN2C(=S)NC[C@@H]2c2ccccc2)cc(OC)c1OC	-94*	-2%	1%	-8%	3%	1
COc1ccc(N2CCN(CC(=O)Nc3ccc(SC(F)F)cc3)CC2)cc1	-38	-6%	13%	-6%	10µM*	5
C=CC(=O)N1C/C(=C/c2ccccc2)C(=O)/C(=C\c2ccccc2)C1	-18	-19%	5%	?	4.5µM*	-4
COc1ccc(CN(C(=O)Cc2coc3ccc(C)cc23)C2CCS(=O)(=O)C2)cc1 (configuration not stated)	.	.	0%	-7%	6%	.
Cc1ccc(C(=O)Nc2ccccc2N2CCCCC2)cc1[N+](=O)[O-]	-83*	12%	9%	5%	?	-7
SMILES	KCNH2 3.1 block	GLP1R ag	GLS inh	GLP1R cytotox	GLP-1R inv ag	hERG WT inh
O=C(NCc1ccccc1)C1(C(F)(F)F)C/C(=C/CCO)CCCO1 (configuration not stated)	10	2%	-1%	5%	1%	-1
OCC1(CCCc2ccccc2)CCN(Cc2ccc(F)cc2)CC1	-10	4%	13%	0%	?	5
Cc1cccc(CN2C(=O)N/C(=C/c3cc(C)n(-c4cc(C)ccn4)c3C)C2=O)c1	3	-8%	10%	-6%	10µM*	1
COc1ccc(N2CCN(C(=O)CSc3nnc(-c4cccnc4)n3-c3ccc(F)cc3)CC2)cc1	1	14%	36%	?	-15%	-7
COc1ccccc1CNC(=O)c1sc2nc3n(c(=O)c2c1C)CCC3	.	.	-2%	1%	-2%	.
CN1CCN(CCCOc2ccc(-c3ccccc3)cc2)CC1	-90*	-4%	38%	?	?	52
CC(C)C(NC(=O)CCNC(=O)c1ccc([N+](=O)[O-])cc1)c1nc2ccccc2[nH]1 (configuration not stated)	13	-2%	7%	23%	2%	6
O=C(Nc1ccc(NC(=O)c2cc3ccccc3o2)cc1)c1ccco1	-75*	9%	-6%	-28%	-9%	-9
CCC(C(=O)Nc1cc(OC)ccc1OC)n1nc(-c2ccccc2)c2c(c1=O)CCCC2 (configuration not stated)	.	.	0%	-10%	13µM*	.
COc1ccc([C@H]2C[C@@H](O)[C@H](n3cc(C4CC4)nn3)CN2CC2CCCCC2)cc1	-6	6%	0%	-14%	7.9µM*	-6
O=C1/C(=C/c2ccncc2)SC(=S)N1Nc1ccccc1	-1	0%	8.9µM*	0%	?	-4
S=c1[nH]nc(-c2ccccc2)n1/N=C/c1ccc(Cl)cc1	16	12%	16µM*	-35%	-6%	-10
CN(Cc1ccccc1N1CCCC1)C(=O)c1cc2ccccc2o1	-18	14%	15%	6%	10µM*	-1
CCN(CC)C(=O)CCc1nnc(CCc2c[nH]c3ccccc23)o1	3	4%	0%	-4%	-7%	5
COC(OC)C1(CCc2ccccc2)NC(=O)NC1=O (configuration not stated)	-1	0%	-14%	2%	1%	0
Oc1c(N=Nc2ccccn2)ccc2ccccc12	13	-17%	-8%	5µM*	?	19
Cc1cc(C)cc(Oc2nc(-c3ccccc3)cc(C)c2S(C)(=O)=O)c1	12	3%	0%	-10%	4.5µM*	-1
O=C(CCCc1nc(-c2ccccc2Cl)no1)NC1CCCC1	2	-3%	0%	-19%	-6%	-6
Cc1cc(Nc2ccccc2O)c2ccccc2n1	-3	7%	17%	-25%	1%	-9
